In the library only some 2.2% were active in any assay of this set; here they are far more common.
KLF5 inhibitor: suppresses KLF5 promoter-driven expression; inhibition, % at 5 µM; DLD-1 KLF5 promoter-luciferase reporter, luminescence; 0.23% of 290,000 active;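 active = inhibition above a per-plate limit of that plate's mean compound inhibition plus 3 SD, cut at about 60% in these data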;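 also: 0% = DMSO wells and 100% = LY294002 at 200 µM; higher means less KLF5 promoter-driven luciferase light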
APP 5UTR inh: APP translation inhibition; SH-SY5Y APP 5'UTR-luciferase reporter, luminescence; inhibition, % at 2 µM; 0.82% of 190,000 active;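 active = inhibition above a set limit, derived from the sample mean plus 3 SD, cut at about 45% in these data; inconclusive = one replicate passes the limit while the other fails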
BaF3 parental: reduces parental Ba/F3 cell viability, JAK2V617F counter-screen; AID 1486; inhibition, % at 5.6 µM; 1.1% of 220,000 active; CellTiter-Glo ATP luminescence;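 active = inhibition above a per-campaign cutoff, the mean inhibition of all tested compounds plus 3 SD, cut at about 27% in these data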;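 also: 0% = DMSO wells and 100% = JAK Inhibitor I control wells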
aSyn 5UTR inh: 5' untranslated region of α-synuclein, MLPCN primary screen | 0.82% of 300,000 active | AID 1813 | inhibition, % (tested at 7.5 µM) | alpha-synuclein 5'UTR reporter, inhibitor activity; in the data active = inhibition above about 60%; inconclusive = no clear call, values can overlap the other calls;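 also: H4 neuroglioblastoma cells stably carrying SNCA 5'UTR luciferase fusion; 0% = DMSO wells and 100% = positive control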
IEC-6 tox: kills IEC-6 intestinal cells in KLF5 counter-screen; IEC-6 cytotoxicity, luminescence viability; 0.78% of 290,000 active; inhibition, % at 5 µM; in the data active = inhibition above about 22%;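 also: 0% = plate median of test compound wells and 100% = cytotoxic reference compound wells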
Ba/F3 V617F tox: loss of viability in JAK2V617F-driven Ba/F3 cells; 1.1% of 220,000 active; inhibition, % at 5.6 µM; Ba/F3 EpoR-JAK2V617F viability, ATP luminescence;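 active = inhibition above the campaign mean plus 3 SD over all tested compounds, cut at about 24% in these data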;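 also: cytokine-independent growth of Ba/F3 cells driven by EpoR plus mutant JAK2; 0% = DMSO-treated cells and 100% = JAK inhibitor I control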
* hit, by the source's call; ? = inconclusive; / = not tested or not shown.

SMILES	KLF5 inhibitor	APP 5UTR inh	BaF3 parental	aSyn 5UTR inh	IEC-6 tox	Ba/F3 V617F tox
Cc1ccccc1CC1(CO)CCCN(Cc2c(C)nn(C)c2Cl)C1 (stereo unspecified)	-11	9	80*	-14	10	0
COc1ccc(-n2cc(-c3ccc(Br)cc3)[nH]c2=S)cc1	-25	-15	5	-138	-6	-3
O=C(CCS(=O)(=O)c1ccccc1)Nc1ccc(Cl)cn1	-59	/	/	-38	-3	/
CC(=O)Nc1nc2cc3c(cc2s1)OCO3	-102	-57	9	-100	0	7
CCC(=O)NC(Cc1ccccc1)c1ccc2c(c1)OCCCO2 (stereo unspecified)	-36	-11	31*	-11	-3	39*
Cc1ccc2oc(/N=C(\N)NC(=O)C(C)(C)C)nc2c1	44	/	2	96*	4	-1
COc1cc(C)c(Cc2cnc(N)nc2N)cc1OC	-16	/	-2	-2	-8	33*
Cc1cc(Cl)ccc1NC(=O)CCC(=O)N/N=C/c1cccnc1	-34	/	/	-1	-6	/
Clc1ccc2nc(N3CCCCC3)[nH]c2c1	-166	-119	3	-123	4	2
CCCn1c(=O)c2ccccc2n2c(SCC(=O)N3CCc4ccccc4C3)nnc12	0	61*	8	5	2	1
O=C1OC(/C(=C\Nc2ccc(F)cc2F)[N+](=O)[O-])c2ccccc21 (stereo unspecified)	-20	5	3	-42	-2	1
c1ccc(Cn2c(-c3ccccc3)c[n+]3c2SCCC3)cc1	-8	/	63*	-5	-4	73*
CCOc1ccc(-c2cc(C(=O)N/N=C(\C)c3cccnc3)c3ccccc3n2)c(OCC)c1	-3	/	/	47	1	/
COc1cc(OC)c(C2=NOC(C(=O)NCc3cccnc3)C2)cc1Cl (stereo unspecified)	-3	/	/	-56	3	/
Cc1noc(C)c1COc1ccc(C(=O)N2CCCC(C(F)(F)F)C2)cc1 (stereo unspecified)	-15	/	/	-9	1	/
CCN1CCn2c3c(c4cccc(C)c42)CCCC31 (stereo unspecified)	-5	/	/	2	7	/
O=C1CSc2ccc(C(=O)Nc3cccc(S(=O)(=O)Nc4ccc(Br)cc4)c3)cc2N1	8	7	44*	-1	4	17
Cc1cc(C)c(C#N)c(SCc2nnc(-c3ccccc3)o2)n1	57	-44	2	102*	-4	-3
Nc1ccc(Br)cc1-c1nc2ccccc2[nH]c1=O	-32	-25	100*	-102	39*	66*
COCCNC(=O)C1(C(F)(F)F)CC(CCCO)CCCO1 (stereo unspecified)	/	/	/	-2	/	/
CCC(NC(=O)C1CCCC1)c1ccccc1 (stereo unspecified)	/	/	/	-16	/	/
CCOc1ccc(S(=O)(=O)N(CC)CC(=O)N2CCOCC2)cc1C	-19	/	/	18	-6	/
COc1ccc(CN(C)C(=S)Nc2ccc(Cl)cc2)cc1	-23	-7	36*	-10	-1	39*
CC(=O)c1cnc(Nc2nc(C)c3ccc(C)cc3n2)nc1C	-21	2	0	5	-1	-2
CC(=O)Nc1nnc(SCC(=O)N2C(C)CCCC2C)s1 (stereo unspecified)	3	/	/	3	-4	/
SMILES	KLF5 inhibitor	APP 5UTR inh	BaF3 parental	aSyn 5UTR inh	IEC-6 tox	Ba/F3 V617F tox
CCn1c(SCC(=O)N/N=C(\C)c2ccncc2)nnc1-c1ccc(C)cc1	7	/	2	2	1	-2
Cc1cc(C)c(C#N)c(N2CCN(c3ccc(F)cc3)CC2)n1	3	/	/	0	3	/
Cc1noc(C)c1CSCC(=O)N(C)CC(=O)Nc1ccccc1Br	/	/	/	5	/	/
Cc1ccc(NC(=O)CN2C(=O)S/C(=C\C(=O)Nc3ccc(Cl)cc3)C2=O)cc1	27	-11	73*	-2	4	5
O=S(=O)(NCc1csc(-c2cccs2)n1)c1cccc(C(F)(F)F)c1	15	/	3	-9	6	1
CCCOc1ccc(C(=O)N(CC(C)C)c2c(N)n(Cc3ccccc3)c(=O)[nH]c2=O)cc1	/	/	/	12	/	/
CC1CCCCC1NC(=O)CNC(=O)c1cccs1 (stereo unspecified)	/	/	/	-12	/	/
COc1ccc2c(c1)c(C(C)=O)c(C)n2CCc1ccccc1	-16	/	/	-7	-2	/
CCC/C(O)=C1\C(=O)CC(C)(C)CC1=Nc1ccc(OC)cc1OC	6	86*	7	12	14	8
COc1cc(/C=C2\NC(=S)NC2=O)ccc1OCc1cccc(C(=O)O)c1	-156	/	/	-10	2	/
Cc1cc(C)c2nc(NNC(=O)c3ccc(S(=O)(=O)N4CC(C)CC(C)C4)cc3)sc2c1 (stereo unspecified)	2	2	12	72*	-6	-1
COc1ccc(N2CC(O)(c3ccc(C)cc3)[N+]3=C2CCCC3)cc1 (stereo unspecified)	-16	8	50*	-9	5	45*
O=C(N/N=C/c1ccccc1)c1n[nH]c2c1CCCC2	-81	-105	2	-88	6	1
CCN(c1ccc(OC)cc1)S(=O)(=O)c1ccc(-c2cc(C)no2)s1	-18	/	/	-47	7	/
C=CCN=c1scc(-c2ccccc2)n1/N=C/c1ccccn1	-67	-99	57*	-68	31*	53*
COc1ccc(C2C(C(=O)Nc3cccc(C)n3)CCC(=O)N2c2ccc(OC)cc2)cc1 (stereo unspecified)	8	-2	7	73*	-4	-1
CCOc1ccccc1CN1CCN(Cc2ccc(C)o2)C(CCO)C1 (stereo unspecified)	-40	5	80*	1	2	1
CCN(CC)c1nc(Nc2ccc(Cl)cc2)nc(OCC#N)n1	4	-12	6	70*	1	-2
CCC(C)(C)c1ccc(OCCCC[n+]2ccc(C)cc2)c(C(C)(C)CC)c1	35	-21	103*	25	21	102*
Cc1cccc(NS(=O)(=O)c2cccc(C(=O)N3CCCC(C(F)(F)F)C3)c2)c1 (stereo unspecified)	/	/	/	3	/	/
COc1ccc(-c2cc(-c3cccs3)c(C#N)c(SCC(=O)NCc3ccco3)n2)cc1	-17	96*	7	/	0	7
Cc1ccc(S(=O)(=O)Nc2cc(-c3ccccc3)nn2C)cc1Cl	-4	/	2	-9	2	-2
COc1ccc(OC)c2sc(N(CCCN(C)C)C(=O)c3ccc(S(=O)(=O)N4CCc5ccccc5C4)cc3)nc12	/	/	/	100*	/	/
COc1ccc(C(=O)c2c(C(F)(F)F)oc3c2C(=O)c2ccccc2C3=O)cc1OC	-35	19	5	111*	2	3
COc1ccc2nc(N=Nc3ccc(O)c4ccccc34)sc2c1	9	74*	4	59	6	0
C/C(N)=C(/C#N)C(=O)COC(=O)CSc1ccccc1	-1	-11	4	19	1	3

Compound activity deposited in PubChem by several laboratories.
